# Data published in the supplement of paper PMC8728848.
# This is one part of a sample in which the strongest signals are shown more often than they occur.
# B1: Epa1-NP-mutant-E227G (Candida glabrata), Q6VBJ0 (protein)
# chain: MILNPALFLNKCVCIYTTLILLLLTNGGYATSSNDISLASKDPTTFPLGCSPDITTPKKGLSMELYSYDFRKKGSYPCWDAAYLDPNYPRTGYKSHRLLAKVDGVTGNINFYYHATKGCTPQLGHLPASYNYPKPLTMTNFTMLLYGYFRPKVTGFHTFTISADDLLFVNFGAGNAFDCCRRDSSADHFGNYQAYAIWGSKTAKDELTVHLDAGVYYPIRLFYNNRGYDGALSFTFKTESNENTVSDFSEYFFSLDDTEEGCPGLISYDSSCASVKTSKIIGIDYHTETPNENLVPITKTIYHLGIPCTGTTTTPLCGSGFYDPLANKCVTINTSSTSSVTKTTSHTTSKEVSFHSSISSQKTLIPKSIPSPYGPIKSQSIPTEMETSSEISSSEYAFSDVISTPSHSPYTKKHSSLNSSSYTSTVIHSLTSYSISQGIFSTSLSEQNITSKSSTDKFSTATSMSNNITQSSIIISQFSTNNENYTTTSMHTSSDKISTETLNNSISTTTSILFSNSSTILKNNTTIISSDKDTHYHPVNPTIVCSTNKTEIICASITQPSISNSNNHWSSSVLKFNSTTVRSTLPSSAGSNETSINVPFSSSTESNTSTSSTSTSNSKMVRSTLPSSAGSNETSISVPFSSSTESNTSTSSTSTSNSKMVRSTLPSSAGSNETSINVPFSSSTESNTSTSSTSTSNSKTVRSTPFSSAGIIMTSLSQRNNKSASSYASSNSKCYNTADSCRKVHSTPSYLLTSSYTSEGVDYDCSLVSTKLKINDTNCVNNKHTTKSCLKTSVTTTIPTLEIKTARKSSSNTIGLHSYPTSSPNKSISSAPIIGYISSFKTIKTASPSYQTSDLTTITTITSLNNPGSTAVENTHESNDKSRKTSSNDISSKHSVIKETKDAVESSNKSHQTNTLKCSSIIIASSSHNSYESLGGTTLTLTLSKVYSPQNNDTLPFLEISEVNPSRTVLPESSKMMQYLTSTEERNKTARNTIATNIVSISTFHFEGEGNAIRMGYTQLLLMLIGIIVMNIGT
# Experiments:
# Test in all cases: glycan array binding signal (z-score within array); higher = stronger binding
# Details in all cases: glycan notation: IUPAC condensed, linker removed; mutation: E227G
# [1] = biological target: Fuc(a1-2)Gal(b1-3)GalNAc(a1-3)[Fuc(a1-2)]Gal(b1-4)Glc
# In short: (§1)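 From the Consortium for Functional Glycomics database, 3228 arrays were curated, keeping only those whose protein sequence was available. Binding is given as a within-array Z-score averaged across arrays sharing a protein sequence and across linkers. Negative Z-scores can be read as non-binding.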
# [2] = biological target: Fuc(a1-2)Gal(b1-3)GlcNAc(b1-3)[Gal(b1-4)GlcNAc(b1-6)]Gal(b1-4)Glc
# In short: as §1
# [3] = biological target: Fuc(a1-2)Gal(b1-3)[Fuc(a1-4)]GlcNAc(b1-2)Man(a1-3)[Fuc(a1-2)Gal(b1-3)[Fuc(a1-4)]GlcNAc(b1-2)Man(a1-3)]Man(b1-4)GlcNAc(b1-4)GlcNAc
# In short: as §1
# Fuc(a1-2)Gal(b1-4)Glc = biological target: Fuc(a1-2)Gal(b1-4)Glc
# In short: as §1
# [4] = biological target: Fuc(a1-2)Gal(b1-4)GlcNAc(b1-2)Man
# In short: as §1
# [5] = biological target: Fuc(a1-2)Gal(b1-4)[Fuc(a1-3)]GlcNAc(b1-2)Man(a1-3)[Fuc(a1-2)Gal(b1-4)[Fuc(a1-3)]GlcNAc(b1-2)Man(a1-6)]Man(b1-4)GlcNAc(b1-4)[Fuc(a1-6)]GlcNAc
# In short: as §1
# [6] = biological target: Fuc(a1-2)Gal(b1-4)[Fuc(a1-3)]GlcNAc(b1-3)GalNAc
# In short: as §1
# Fuc(a1-2)[Gal(a1-3)]Gal = biological target: Fuc(a1-2)[Gal(a1-3)]Gal
# In short: as §1
# [7] = biological target: Fuc(a1-2)[Gal(a1-3)]Gal(b1-4)GlcNAc(b1-2)Man(a1-3)[Fuc(a1-2)[Gal(a1-3)]Gal(b1-4)GlcNAc(b1-2)Man(a1-6)]Man(b1-4)GlcNAc(b1-4)[Fuc(a1-6)]GlcNAc
# In short: as §1
# [8] = biological target: Fuc(a1-2)[Gal(a1-3)]Gal(b1-4)GlcNAc(b1-3)[Fuc(a1-2)[Gal(a1-3)]Gal(b1-4)GlcNAc(b1-6)]GalNAc
# In short: as §1
# [9] = biological target: Fuc(a1-2)[GalNAc(a1-3)]Gal(b1-3)GalNAc(b1-3)Gal(a1-4)Gal(b1-4)Glc
# In short: as §1
# [10] = biological target: Gal(a1-3)Gal(b1-3)GlcNAc(b1-2)Man(a1-3)[Gal(a1-3)Gal(b1-3)GlcNAc(b1-2)Man(a1-6)]Man(b1-4)GlcNAc(b1-4)GlcNAc
# In short: as §1
# [11] = biological target: Gal(a1-4)Gal(b1-3)GlcNAc(b1-2)Man(a1-3)[Gal(a1-4)Gal(b1-3)GlcNAc(b1-2)Man(a1-6)]Man(b1-4)GlcNAc(b1-4)GlcNAc
# In short: as §1
# Gal(b1-2)Gal = biological target: Gal(b1-2)Gal
# In short: as §1
# Gal(b1-3)Gal(b1-4)GlcNAc = biological target: Gal(b1-3)Gal(b1-4)GlcNAc
# In short: as §1
# Gal(b1-3)GalNAc = biological target: Gal(b1-3)GalNAc
# In short: as §1
# [12] = biological target: Gal(b1-3)GalNAc(b1-4)Gal(b1-4)Glc
# In short: as §1
# [13] = biological target: Gal(b1-3)GlcNAc(b1-2)Man(a1-3)[Gal(b1-3)GlcNAc(b1-2)Man(a1-6)]Man(b1-4)GlcNAc(b1-4)GlcNAc
# In short: as §1
# [14] = biological target: Gal(b1-3)GlcNAc(b1-3)GalNAc
# In short: as §1
# [15] = biological target: Gal(b1-3)GlcNAc(b1-6)Gal(b1-4)GlcNAc
# In short: as §1
# Gal(b1-3)GlcNAc6S = biological target: Gal(b1-3)GlcNAc6S
# In short: as §1
# [16] = biological target: Gal(b1-3)[Fuc(a1-4)]GlcNAc
# In short: as §1
# [17] = biological target: Gal(b1-3)[Neu5Ac(a2-6)]GalNAc
# In short: as §1
# Gal(b1-4)Glc6S = biological target: Gal(b1-4)Glc6S
# In short: as §1
# [18] = biological target: Gal(b1-4)GlcNAc(b1-2)Man(a1-6)Man(b1-4)GlcNAc(b1-4)GlcNAc
# In short: as §1
# [19] = biological target: Gal(b1-4)GlcNAc(b1-3)Gal(b1-4)GlcNAc(b1-2)Man(a1-3)[Gal(b1-4)GlcNAc(b1-3)Gal(b1-4)GlcNAc(b1-2)Man(a1-6)]Man(b1-4)GlcNAc(b1-4)[Fuc(a1-6)]GlcNAc
# In short: as §1
# [20] = biological target: Gal(b1-4)GlcNAc(b1-3)Gal(b1-4)GlcNAc(b1-3)Gal(b1-4)GlcNAc(b1-3)Gal(b1-4)GlcNAc(b1-2)Man(a1-3)[Gal(b1-4)GlcNAc(b1-3)Gal(b1-4)GlcNAc(b1-3)Gal(b1-4)GlcNAc(b1-3)Gal(b1-4)GlcNAc(b1-2)Man(a1-6)]Man(b1-4)GlcNAc(b1-4)GlcNAc
# In short: as §1
# Gal3S6S(b1-4)GlcNAc6S = biological target: Gal3S6S(b1-4)GlcNAc6S
# In short: as §1
# Gal6S(b1-3)GlcNAc = biological target: Gal6S(b1-3)GlcNAc
# In short: as §1
# Gal6S(b1-3)GlcNAc6S = biological target: Gal6S(b1-3)GlcNAc6S
# In short: as §1
# Gal6S(b1-4)Glc6S = biological target: Gal6S(b1-4)Glc6S
# In short: as §1
# Gal6S(b1-4)GlcNAc6S = biological target: Gal6S(b1-4)GlcNAc6S
# In short: as §1
# [21] = biological target: GalNAc(b1-4)GlcNAc(b1-2)Man(a1-3)[GalNAc(b1-4)GlcNAc(b1-2)Man(a1-6)]Man(b1-4)GlcNAc(b1-4)GlcNAc
# In short: as §1
# GalNAc(b1-6)GalNAc = biological target: GalNAc(b1-6)GalNAc
# In short: as §1
binder,measurement,setting,value
B1,glycan array binding signal (z-score),[1],-0.144
same,glycan array binding signal (z-score),[2],-0.113
same,glycan array binding signal (z-score),[3],-0.037
same,glycan array binding signal (z-score),Fuc(a1-2)Gal(b1-4)Glc,-0.104
same,glycan array binding signal (z-score),[4],-0.202
same,glycan array binding signal (z-score),[5],-0.014
same,glycan array binding signal (z-score),[6],0.012
same,glycan array binding signal (z-score),Fuc(a1-2)[Gal(a1-3)]Gal,-0.147
same,glycan array binding signal (z-score),[7],-0.133
same,glycan array binding signal (z-score),[8],-0.138
same,glycan array binding signal (z-score),[9],-0.175
same,glycan array binding signal (z-score),[10],0.258
same,glycan array binding signal (z-score),[11],-0.089
same,glycan array binding signal (z-score),Gal(b1-2)Gal,-0.17
same,glycan array binding signal (z-score),Gal(b1-3)Gal(b1-4)GlcNAc,1.84
same,glycan array binding signal (z-score),Gal(b1-3)GalNAc,1.39
same,glycan array binding signal (z-score),[12],4.13
same,glycan array binding signal (z-score),[13],1.06
same,glycan array binding signal (z-score),[14],-0.236
same,glycan array binding signal (z-score),[15],4.84
same,glycan array binding signal (z-score),Gal(b1-3)GlcNAc6S,2.52
same,glycan array binding signal (z-score),[16],-0.184
same,glycan array binding signal (z-score),[17],1.35
same,glycan array binding signal (z-score),Gal(b1-4)Glc6S,7.04
same,glycan array binding signal (z-score),[18],-0.117
same,glycan array binding signal (z-score),[19],0.016
same,glycan array binding signal (z-score),[20],-0.21
same,glycan array binding signal (z-score),Gal3S6S(b1-4)GlcNAc6S,0.516
same,glycan array binding signal (z-score),Gal6S(b1-3)GlcNAc,0.07
same,glycan array binding signal (z-score),Gal6S(b1-3)GlcNAc6S,3.58
same,glycan array binding signal (z-score),Gal6S(b1-4)Glc6S,13
same,glycan array binding signal (z-score),Gal6S(b1-4)GlcNAc6S,12.7
same,glycan array binding signal (z-score),[21],-0.164
same,glycan array binding signal (z-score),GalNAc(b1-6)GalNAc,-0.146
